Source: PubChem
TSG101-PTAP inh: qHTS Assay for Iinhibitors of HIV-1 Budding by Blocking the Interaction of PTAP/TSG101. Tumor susceptibility gene 101 protein (Homo sapiens), Q99816. Fluorescence polarization, FITC-PTAP peptide / Tsg101 binding. AID 493005, 2010. 340,000 tested, under 10 active. Potency, µM (doses to about 115 µM), without a hit: top-dose activity change, negative = inhibition, actives largely listed as inhibitors; active means well fitted inhibition curve with a large enough effect in the main read-out, with a control signal flat, not every such curve was filed as active; inconclusive means small, poorly fitted or top-dose-only effect, or effect the other way, or a change in a side signal; inactive means no such curve, though single readings can be large or run the other way; further: % of control where 0% means no effect
Target sequence (Q99816 whole entry, looked up): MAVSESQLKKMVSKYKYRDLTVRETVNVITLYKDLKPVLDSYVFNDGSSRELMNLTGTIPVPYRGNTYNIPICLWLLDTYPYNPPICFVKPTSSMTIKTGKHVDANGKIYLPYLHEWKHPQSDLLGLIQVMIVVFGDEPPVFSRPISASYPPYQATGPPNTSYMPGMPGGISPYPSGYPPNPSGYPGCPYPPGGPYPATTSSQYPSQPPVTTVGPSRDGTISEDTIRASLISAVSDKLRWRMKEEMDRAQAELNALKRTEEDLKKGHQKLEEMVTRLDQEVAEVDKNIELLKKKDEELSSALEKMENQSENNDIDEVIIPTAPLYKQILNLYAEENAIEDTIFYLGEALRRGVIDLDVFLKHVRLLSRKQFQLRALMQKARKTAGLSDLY
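Tsg101 binding domain (10 uM final) was mixed with compound and a FITC-labeled PTAP peptide (50 nM final) in HEPES pH 7.5 buffer with NaCl, Tween 20, EDTA and TCEP; fluorescence polarization was read after 20 min at r.t.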
PINK1 expr mod: A Quantitative High throughput Screen to Identify Chemical Modulators of PINK1 Expression; PINK1 immunofluorescence, high-content cytometry, 24 h; Potency, µM (top dose mostly 76.6 µM), for the others: at the top dose activation (PINK1 increase), actives largely listed as activators; actives 0.2% (n = 410,000); AID 624263, 2012; active means well fitted activation curve with a large enough effect; inconclusive means small, poorly fitted or top-dose-only effect; cell line not stated here; further: % of control where 0% means no effect; nearly all actives have a fitted effect of over 65% in size
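Stable cell line, 250 cells/well, 12 h attachment; compounds pinned at 5 concentrations, 24 h; CCCP control. Fixed with nuclear dye, primary antibodies 12 h at 10 degrees C, secondary plus cell stain; laser-scanning cytometer read.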
KB-3-1 tox: qHTS assay for MDR1-selective chemotherapeutics: Primary screen using the parental adenocarcinoma cell KB-3-1. KB-3-1 viability, CellTiter-Glo ATP luminescence, 72 h. actives 1.4% (n = 400,000). Potency, µM (top dose mostly 46.1 µM), hits mostly cytotoxic; further: on the % scale 0 is the no-effect control and ±100 the full control effect; nearly all actives have a fitted effect of over 60% in size
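Using CellTiter-Glo luminescence, growth of non-resistant KB-3-1 adenocarcinoma cells is assessed 72 h after pin-tool compound addition at 37 °C. Normalized responses across the concentration series yield fitted curves.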
MCF10A rereplic: A quantitative high throughput screen for small molecules that induce DNA re-replication in MCF 10a normal breast cells; MCF 10A DNA re-replication, Hoechst nuclear intensity, 48 h; Potency, µM (top dose mostly 46.1 µM), for inactives: top-dose activity, positive = re-replication, actives largely listed as activators; actives 2.9% (n = 350,000); further: % of control where 0% means no effect; nearly all actives have a fitted effect of over 50% in size
SW480 rerep: A quantitative high throughput screen for small molecules that induce DNA re-replication in SW480 colon adenocarcinoma cells; SW480 DNA re-replication, Hoechst DNA content imaging, 48 h; AID 624297, 2012; Potency, µM (series often up to 46.1 µM), for the others: at the highest dose re-replication activation, hits mostly activators; actives 1.8% (n = 340,000); further: % of control where 0% means no effect; nearly all actives have a fitted effect of over 55% in size
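Quantitative HTS format with DMSO vehicle controls; 48 hr drug incubation at 37 C, then 40 min Hoechst staining and scanning imager measurement at 405 nm excitation.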
KB-V1 MDR tox: qHTS assay for MDR1-selective chemotherapeutics: Primary screen using the drug-selected MDR subline cells KB-V1; KB-V1 MDR cells viability, CellTiter-Glo, 72 h; Potency, µM (series often up to 46.1 µM), most hits filed as cytotoxic; actives 3.4% (n = 400,000); further: on the % scale 0 is the no-effect control and ±100 the full control effect; nearly all actives have a fitted effect of over 60% in size
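In this primary screen, KB-V1 cells overexpressing P-gp are incubated with library compounds (lowest to highest concentration) for 72 h at 37 degrees C before a luminescent ATP viability read.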
Numbers without * were called inactive; i = inactive; ? = inconclusive; . = not tested or not shown; [ ] = another dose, or the depositor's remark. Only some compounds are listed: those with a hit (about 6.8% of all), similar ones and a draw of the others. Unless noted, the call rests on the fitted dose curve; in most records, active means well fitted curve in the direction sought with a large enough effect; inconclusive means small, poorly fitted or top-dose-only effect, or another doubt; inactive means no such curve, though single readings can be large; an effect the other way counts as inactive or inconclusive. Potency means the concentration at half of the fitted maximal effect.

SMILES	TSG101-PTAP inh	PINK1 expr mod	KB-3-1 tox	MCF10A rereplic	SW480 rerep	KB-V1 MDR tox
CCN(CC)c1ccc(N=Cc2ccccc2[N+](=O)[O-])cc1	0%	6%	i	?	2.6µM*	i
Cc1nn(CCC(=O)N2CCN(c3ccccc3)CC2)c(C)c1S(=O)(=O)N1CCCC1	.	0%	i	.	.	i
CC1(C)CCC(C)(C)c2cc(NC(=O)c3ccc(C(=O)O)cc3)ccc21	.	.	.	-3%	-3%	.
CCOC(=O)/C=C1/N(C)c2ccccc2C1(C)C	-2%	6%	i	-2%	-6%	i
Cc1cccc(N2CCN(C(=O)C3CCN(S(=O)(=O)c4c(C)noc4/C=C/c4ccccc4F)CC3)CC2C)c1 (stereo not drawn)	.	0%	.	.	.	.
CC(C)CN1CCc2nc(N3CCN(c4ncccn4)CC3)ncc2C1	.	1%	i	.	.	i
O=C(NCc1ccco1)C1CCN(C(=O)c2cc3sccc3n2Cc2ccc(Cl)cc2)CC1	-4%	-1%[38.3 µM]	?	21µM*	?	?
COc1ccc(NCc2cc3ccc(OC)cc3n(CC(=O)Nc3cccc(OC)c3)c2=O)cc1	.	4%	i	.	.	i
O=C(Nc1ccc(Br)c(C(F)(F)F)c1)c1ccc(C(F)(F)F)cc1	-3%	-1%	?	15µM*	?	?
Cc1ccc(CNC(=O)c2cc(C3CC3)nc3c2c(C)nn3-c2cccc(Cl)c2C)cc1	.	-1%	i	.	.	?
CCOC(=O)C(C)(C)N(Cc1cccc(C)c1)S(=O)(=O)c1ccc(Cl)c([N+](=O)[O-])c1	-1%	-2%	21µM*	5.2µM*	?	i
NC(=O)c1c(NC(=O)c2ccccc2)sc2c1CCN(Cc1ccccc1)C2	?	?	i	?	?	i
O=C(Nc1ccc(N2CCN(c3ccc(F)cc3)CC2)c(C(=O)O)c1)c1cccs1	.	2%	i	.	.	i
Cc1ccc(NC(=O)/C=C/c2ccc(Cl)cc2)nc1	-4%	7%	i	-4%	13%	i
Cn1cnc(Sc2ncnc3nc[nH]c23)c1[N+](=O)[O-]	-4%	1%	?	?	13%	?
CCN(CC)c1ccc2cc(C=O)c(=O)oc2c1	?	6%	?	12µM*	?	i
Cc1cccc(CNC(=O)c2cnn(-c3nccc(-c4ccccc4C(F)(F)F)n3)c2C)n1	.	0%	.	.	.	.
Cc1oc(-c2ccccc2NC(=O)C2CCCO2)nc1CNC(=O)c1cc(F)c(F)cc1F (stereo not drawn)	.	2%	.	.	.	.
CCCCN(CCC#N)c1ccc(/C=C/c2ccnc3ccccc23)cc1	.	.	?	.	.	18µM*
COc1ccc(C(=O)/C=C/c2cccs2)c(OC(=O)c2cccc([N+](=O)[O-])c2)c1	0%	-2%	7.3µM*	?	25%	i
O=C1NC(=O)C2(CCC(C3CCCCC3)CC2)N1 (stereo not drawn)	-1%	2%	?	-2%	-6%	4.1µM*
COc1cc(C2c3c(-c4c(C)cc(C)cc4O)n[nH]c3C(=O)N2Cc2ccco2)cc(OC)c1OC (stereo not drawn)	.	5%	i	.	.	i
COc1ccccc1Cn1cc(C(=O)c2ccc(F)cc2)c(=O)c2cc3c(cc21)OCO3	.	-1%	i	.	.	i
Cc1c(C(=O)Nc2nc(-c3ccc(F)cc3)ns2)oc2ccc(Cl)cc12	.	3%	.	.	.	.
COc1cccc(C(=O)Nc2ccc3[nH]c(=O)[nH]c3c2)c1OC	1%	-1%	1.2µM*	3%	0%	0.73µM*
SMILES	TSG101-PTAP inh	PINK1 expr mod	KB-3-1 tox	MCF10A rereplic	SW480 rerep	KB-V1 MDR tox
CC(C)Cn1c2c(c(=O)[nH]c1=O)C(C(F)(F)F)(C(F)(F)F)N=C(CCC1CCCCC1)N2	1%	0%	i	16µM*	2%	?
Cc1ccc(C(=O)Cc2ccccc2)c(O)c1	-2%	15%	i	-31%	-8%	i
Nc1cc2nn(-c3ccccc3)nc2cc1Cl	-4%	-1%	i	18µM*	?	?
COc1ccc(NC(=O)CCCc2nnc3n(C(C)C)c(=O)c4sccc4n23)cc1Cl	.	7%	.	.	.	.
Cn1ncc(Cl)c1C(=O)NC1C2CC3CC(C2)CC1C3 (stereo not drawn)	-1%	0%	i	7%	-12%	i
CCOc1cc(C(=O)NCc2ccncc2)cc(OCC)c1OCC	.	0%[38.3 µM]	i	1%	-10%	7.3µM*
O=C(Nc1cccc(Br)c1)c1ccn[nH]1	-5%	.	11µM*	4%	-10%	?
Cc1ccc2nc(N3C(=O)C(O)=C(C(=O)c4ccc(C)o4)C3c3ccco3)sc2c1 (stereo not drawn)	-8%	?	i	18µM*	10%	i
C=CCN1C(=O)/C(=C/c2ccc(OCC(=O)O)cc2)S/C1=N/c1nccs1	0%	2%	i	?	1%	i
COc1ccc(S(=O)(=O)N2CCN(C(=O)c3c(C)nn(-c4ccccc4)c3Cl)CC2)cc1	-2%	0%	i	?	20%	?
COCCCNC(=O)c1oc2c(c1C)-c1nn(Cc3ccccc3Cl)cc1CC2	.	2%	.	.	.	.
COc1ccccc1N(C)S(=O)(=O)c1ccc(C(=O)NCC(C)C)cc1	0%	4%[38.3 µM]	i	2%	-5%	23µM*
COCC(=O)N1c2nc(C(C)C)nn2C2(CCCCC2)[C@@H]2CCCC[C@@H]21	.	0%	.	.	.	.
Cc1ccc(N2C(=O)c3cccc4c(N5CCN(C)CC5)ccc(c34)C2=O)c2cccnc12	?	?	i	-9%	-5%	i
CC1=Nc2cc(C(=O)NCCN3CCOCC3)ccc2Sc2c(C)ccc(C)c21	-1%	2%	15µM*	?	-10%	18µM*
CCCn1c2ccccc2c2cnn(CC(=O)NCCCN(Cc3ccccc3)C(C)C)c(=O)c21	.	4%	i	.	.	i
Nc1c(C(=O)Nc2ccc3c(c2)OCCO3)nnn1CCc1ccccc1	0%	4%	6.5µM*	20%	?	?
